Reference: PubChem BioAssay (Tox21)
Results filed as inconclusive are left out. Active and inactive are the calls of the source. Unless noted, calls follow the shape of the dose curve; as a rule, active = well fitted curve in the direction sought with a large enough effect in the repeat runs; inconclusive = weak or mixed curves; inactive = no such curve, though single readings can be large; an effect the other way counts as inactive or inconclusive.

What was measured:
[1] = target: Aryl hydrocarbon receptor (Homo sapiens) (UniProt P35869); assay: qHTS assay to identify small molecule that activate the aryl hydrocarbon receptor (AhR) signaling pathway (AID 743085);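 also: HG2L7.5c1 human HepG2 liver cells with stably integrated DRE-driven firefly reporter; series mostly up to about 70 µM; nearly all actives have a fitted effect of over 15% in size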
Chain of Aryl hydrocarbon receptor (Homo sapiens) (P35869 whole entry, looked up): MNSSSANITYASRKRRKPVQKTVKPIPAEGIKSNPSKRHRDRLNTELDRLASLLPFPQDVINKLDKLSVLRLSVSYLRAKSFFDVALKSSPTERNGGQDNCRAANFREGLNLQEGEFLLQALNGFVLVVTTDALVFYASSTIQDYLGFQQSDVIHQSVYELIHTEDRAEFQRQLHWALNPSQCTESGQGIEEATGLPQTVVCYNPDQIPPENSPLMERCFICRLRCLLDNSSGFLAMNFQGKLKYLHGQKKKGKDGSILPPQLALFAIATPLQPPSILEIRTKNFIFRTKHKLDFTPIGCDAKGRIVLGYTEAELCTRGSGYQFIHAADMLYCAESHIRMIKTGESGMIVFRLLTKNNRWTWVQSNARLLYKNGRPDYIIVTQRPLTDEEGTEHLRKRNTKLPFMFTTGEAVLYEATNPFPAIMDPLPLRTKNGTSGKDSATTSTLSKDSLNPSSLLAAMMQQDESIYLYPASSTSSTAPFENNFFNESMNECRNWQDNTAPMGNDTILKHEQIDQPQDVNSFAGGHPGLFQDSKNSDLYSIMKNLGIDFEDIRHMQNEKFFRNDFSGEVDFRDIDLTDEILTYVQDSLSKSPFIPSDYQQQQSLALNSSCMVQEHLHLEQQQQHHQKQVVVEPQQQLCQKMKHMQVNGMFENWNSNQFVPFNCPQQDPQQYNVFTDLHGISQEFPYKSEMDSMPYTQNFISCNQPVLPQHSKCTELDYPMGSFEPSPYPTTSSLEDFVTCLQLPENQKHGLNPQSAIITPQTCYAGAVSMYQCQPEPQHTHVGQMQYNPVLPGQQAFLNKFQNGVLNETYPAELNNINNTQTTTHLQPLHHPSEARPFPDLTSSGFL
Summary of the method: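 HepG2 cells stably carrying a 20-DRE firefly luciferase reporter (HG2L7.5c1) treated with compound for 24 hr at 37C. Luciferase read by ONE-Glo luminescence, with CellTiter-Fluor viability read first.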

[2] = qHTS assay to identify small molecule that activate the aryl hydrocarbon receptor (AhR) signaling pathway - cell viability counter screen (AID 743086);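 also: HepG2 liver cells carrying the AhR DRE luciferase reporter; series mostly up to about 70 µM; nearly all actives have a fitted effect of over 45% in size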
Summary of the method: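 HepG2-AhR-luc (HG2L7.5c1) cells, 4000/well, treated 24 h at 37 C with compound; viability measured as CellTiter-Fluor fluorescence after 30 min in the same wells as the luciferase read.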

[3] = target: Peroxisome proliferator-activated receptor gamma (Homo sapiens) (UniProt P37231); assay: qHTS assay to identify small molecule agonists of the peroxisome proliferator-activated receptor gamma (PPARg) signaling pathway (AID 743094; active = well fitted activation curve with a large enough effect in the signal ratio in the repeat runs, not every such curve was filed as active; the % refers to the signal ratio)
Chain of Peroxisome proliferator-activated receptor gamma (Homo sapiens) (P37231 whole entry, looked up): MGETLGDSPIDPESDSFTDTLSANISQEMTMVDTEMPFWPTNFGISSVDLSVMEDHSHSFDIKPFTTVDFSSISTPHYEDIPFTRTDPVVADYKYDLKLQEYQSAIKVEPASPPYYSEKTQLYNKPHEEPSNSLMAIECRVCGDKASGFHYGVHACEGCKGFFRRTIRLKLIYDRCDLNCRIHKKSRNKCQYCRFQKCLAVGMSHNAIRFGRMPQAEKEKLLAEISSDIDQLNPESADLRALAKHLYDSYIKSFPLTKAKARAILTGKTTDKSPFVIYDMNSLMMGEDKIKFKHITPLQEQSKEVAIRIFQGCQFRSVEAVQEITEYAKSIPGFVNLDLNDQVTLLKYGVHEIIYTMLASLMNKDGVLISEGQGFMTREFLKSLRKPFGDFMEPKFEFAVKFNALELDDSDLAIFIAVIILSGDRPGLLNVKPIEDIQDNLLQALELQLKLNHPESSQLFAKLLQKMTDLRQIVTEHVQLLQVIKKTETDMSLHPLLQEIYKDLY
Summary of the method: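 Stably transfected HEK293H cells (GeneBLAzer PPARg UAS-bla) were incubated with test substances for 17 h at 37C after a 5 h pre-incubation; beta-lactamase activity was then detected by FRET substrate fluorescence.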

[4] = target: Peroxisome proliferator-activated receptor gamma (Homo sapiens) (UniProt P37231); assay: qHTS assay to identify small molecule antagonists of the peroxisome proliferator-activated receptor gamma (PPARg) signaling pathway (AID 743191; calls by dose curve; also: series mostly up to about 63 µM; nearly all actives have a fitted effect of over 30% in size)
Summary of the method: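 GeneBLAzer PPARg UAS-bla HEK293H cells, 5 h post-plating, exposed to compounds 17 h at 37C. LiveBLAzer B/G FRET substrate added for 1 h at room temperature; beta-lactamase reporter read by fluorescence intensity.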

[5] = qHTS assay to identify small molecule antagonists of the peroxisome proliferator-activated receptor gamma (PPARg) signaling pathway - cell viability counter screen (AID 743194); also: nearly all actives have a fitted effect of over 55% in size
Summary of the method: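 Cytotoxicity counter screen in PPARg-bla HEK293H cells, same wells as reporter assay. Compounds plus 50 nM rosiglitazone (final) for 17 h at 37 C, then viability read by CellTiter-Glo luminescence.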

[6] = qHTS assay for small molecule agonists of the antioxidant response element (ARE) signaling pathway (AID 743202; active = well fitted activation curve with a large enough effect in the signal ratio in the repeat runs, not every such curve was filed as active; the % refers to the signal ratio)
Summary of the method: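 Agonist mode reporter screen: HepG2 cells with ARE-controlled beta-lactamase are incubated with test compounds for 16 h at 37 C, and beta-lactamase activity is measured as fluorescence of cleaved B/G FRET substrate.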

[7] = qHTS assay for small molecule agonists of the antioxidant response element (ARE) signaling pathway - cell viability counter screen (AID 743203; calls by dose curve; also: nearly all actives have a fitted effect of over 55% in size)
Summary of the method: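 Cells (ARE-bla HepG2, 2,000/well) receive DMSO-dissolved compounds after a 5 hrs rest. Plates incubate 16 hrs at 37C/5% CO2. CellTiter-Glo luminescence is then recorded after 30 min at room temperature.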

[8] = qHTS assay for small molecule activators of the heat shock response signaling pathway - cell viability counter screen (AID 743209); also: nearly all actives have a fitted effect of over 50% in size
Summary of the method: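 Quantitative HTS format, Tox21 10K library. HeLa cells carrying an HSE-driven beta-lactamase reporter were treated 5 h at 37 C, then assessed for viability by CellTiter-Glo luminescence.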

[9] = qHTS assay for small molecule activators of the heat shock response signaling pathway (AID 743210; active = well fitted activation curve with a large enough effect in the signal ratio in the repeat runs, with a control signal flat, not every such curve was filed as active; the % refers to the signal ratio;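 also: HeLa cells with beta-lactamase reporter driven by heat shock elements; series mostly up to about 63 µM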)
Summary of the method: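 Quantitative high-throughput format using an engineered HeLa line in which heat shock response elements drive beta-lactamase; after 5 h with compound, cells received a B/G FRET substrate and fluorescence was read.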

[10] = qHTS assay to identify small molecule agonists of the peroxisome proliferator-activated receptor delta (PPARd) signaling pathway - cell viability counter screen (AID 743211); also: nearly all actives have a fitted effect of over 55% in size
Summary of the method: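 PPARd-bla HEK293H cells (3000/well) were pre-incubated 5 h at 37 C, then exposed to compound for 17 h at 37 C. After 2 h with LiveBLAzer substrate, CellTiter-Glo was added to the same wells; luminescence read after 30 min at room temperature.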
% is scaled to controls: 0 for no effect and ±100 for the full control effect.

C=C(C)C(=O)OCCOC1CC2CC1C1C=CCC21 (stereo not drawn)
inactive: Potency [1] | outcome [2] | outcome [3] | outcome [4] | outcome [5] | Potency [6] | outcome [7] | Potency [8] | outcome [9] | outcome [10]

CN(C)CCc1c[nH]c2ccc(C[C@H]3COC(=O)N3)cc12
inactive: Potency [1] | outcome [2] | outcome [3] | outcome [4] | outcome [5] | Potency [6] | outcome [7] | Potency [8] | outcome [9] | outcome [10]

COC(=O)C(c1ccccc1Cl)N1CCc2sccc2C1 (stereo not drawn)
inactive: Potency [1] | outcome [2] | outcome [3] | outcome [4] | outcome [5] | Potency [6] | outcome [7] | Potency [8] | outcome [9] | outcome [10]

COC(=O)c1ccccc1Cl
inactive: Potency [1] | outcome [2] | outcome [3] | outcome [4] | outcome [5] | Potency [6] | outcome [7] | outcome [9] | outcome [10]

NCC1CCC(C(=O)Oc2ccc(CCC(=O)O)cc2)CC1 (stereo not drawn)
inactive: Potency [1] | outcome [2] | outcome [3] | outcome [4] | outcome [5] | Potency [6] | outcome [7] | Potency [8] | outcome [9] | outcome [10]

CCC(C)c1nccnc1OC (stereo not drawn)
inactive: Potency [1] | outcome [2] | outcome [3] | outcome [4] | outcome [5] | Potency [6] | outcome [7] | Potency [8] | outcome [9] | outcome [10]

CC(O)CCCCn1c(=O)c2c(ncn2C)n(C)c1=O (stereo not drawn)
inactive: Potency [1] | outcome [2] | outcome [3] | outcome [4] | outcome [5] | Potency [6] | outcome [7] | Potency [8] | outcome [9] | outcome [10]

CN(C)CCCN(C)C
inactive: activation [1] -0.58% [at 8.47 µM] | viability change, negative = cytotoxic [2] -2.64% [at 8.47 µM] | activation [3] -0.396% [at 7.08 µM] | ratio activity, negative = inhibition [4] 4.44% [at 5.95 µM] | activity change, negative = cytotoxicity [5] -7.23% [at 5.95 µM] | activation [6] -1.85% [at 8.36 µM] | viability change, negative = cytotoxic [7] 5.88% [at 8.36 µM] | activation [9] -0.827% [at 5.95 µM] | activity change, negative = cytotoxicity [10] -3.03% [at 5.95 µM]

N#CC1(N)CCCCC1
inactive: Potency [1] | outcome [2] | outcome [3] | outcome [4] | outcome [5] | Potency [6] | outcome [7] | Potency [8] | outcome [9] | outcome [10]

CC(C)(Sc1cc(C(C)(C)C)c(O)c(C(C)(C)C)c1)Sc1cc(C(C)(C)C)c(O)c(C(C)(C)C)c1
inactive: Potency [1] | outcome [2] | outcome [3] | outcome [4] | outcome [5] | Potency [6] | outcome [7] | Potency [8] | outcome [9] | outcome [10]

C/C=C(\C)C=O
inactive: Potency [1] | outcome [2] | outcome [3] | outcome [4] | outcome [5] | Potency [6] | outcome [7] | Potency [8] | outcome [9] | outcome [10]

CC(C)(C)c1ccc(N)cc1
inactive: Potency [1] | outcome [2] | outcome [3] | outcome [4] | outcome [5] | Potency [6] | outcome [7] | Potency [8] | outcome [9] | outcome [10]

Cc1cccc(N)n1
inactive: Potency [1] | outcome [2] | outcome [3] | outcome [4] | outcome [5] | Potency [6] | outcome [7] | Potency [8] | outcome [9] | outcome [10]

CCc1ncc(C)[nH]1
inactive: Potency [1] | outcome [2] | outcome [3] | outcome [4] | outcome [5] | Potency [6] | outcome [7] | Potency [8] | outcome [9] | outcome [10]

O=C(O)CCCCCCCCCC(=O)O
inactive: Potency [1] | outcome [2] | outcome [3] | outcome [4] | outcome [5] | Potency [6] | outcome [7] | Potency [8] | outcome [9] | outcome [10]

CCCCCCCCC1CO1 (stereo not drawn)
inactive: Potency [1] | outcome [2] | outcome [3] | outcome [4] | outcome [5] | Potency [6] | outcome [7] | Potency [8] | outcome [9] | outcome [10]

Cc1ccc(Br)cc1
inactive: Potency [1] | outcome [2] | outcome [3] | outcome [4] | outcome [5] | Potency [6] | outcome [7] | Potency [8] | outcome [9] | outcome [10]

O=C1c2ccccc2C(=O)N1CO
inactive: Potency [1] | outcome [2] | outcome [3] | outcome [4] | outcome [5] | Potency [6] | outcome [7] | Potency [8] | outcome [9] | outcome [10]

CCCCCCCCCCCCCCCC(=O)OC
inactive: Potency [1] | outcome [2] | outcome [3] | outcome [4] | outcome [5] | Potency [6] | outcome [7] | Potency [8] | outcome [9] | outcome [10]

CC(=O)OC/C=C(/C)CCC=C(C)C
inactive: Potency [1] | outcome [2] | outcome [3] | outcome [4] | outcome [5] | Potency [6] | outcome [7] | Potency [8] | outcome [9] | outcome [10]

CCCCCCCCCCCC(C)=O
inactive: Potency [1] | outcome [2] | outcome [3] | outcome [4] | outcome [5] | Potency [6] | outcome [7] | Potency [8] | outcome [9] | outcome [10]

CC(=O)Nc1ccc(OCCOCCOc2ccc(NC(C)=O)cc2)cc1
inactive: Potency [1] | outcome [2] | outcome [3] | outcome [4] | outcome [5] | Potency [6] | outcome [7] | Potency [8] | outcome [9] | outcome [10]

CC(C)CC(O)Cc1ccccc1 (stereo not drawn)
inactive: Potency [1] | outcome [2] | outcome [3] | outcome [4] | outcome [5] | Potency [6] | outcome [7] | Potency [8] | outcome [9] | outcome [10]
